Screening data deposited in PubChem by several laboratories.
ssDAF12 agonist: activators of S. stercoralis DAF-12 nuclear receptor; HEK293 ssDAF-12/GRIP1 lit1-tk-luc reporter, luminescence; % of 3 µM dafachronic acid response; activation, % at 6.8 µM; hit rate 1% among 370,000;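 active = activation above the mean over all tested compounds plus 3 SD, cut at about 0.9% in these data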;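 note: 0% = DMSO-only wells and 100% = 3 µM delta7-dafachronic acid wells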
DAX1 inh-1: blocks DAX1 repression of SF-1 activated StAR promoter; HEK293T StAR-luciferase reporter, SF-1/DAX-1 repression relief; inhibition, % at 6.8 µM; hit rate 1.1% among 370,000;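 active = inhibition above the mean over all tested compounds plus 3 SD, cut at about 3.6% in these data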;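 note: 0% = DAX-1 cells with DMSO and 100% = cells lacking DAX-1 with DMSO; higher inhibition means more luminescence from relief of DAX-1 repression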
hcDAF-12 act: activates DAF-12 receptor from parasite H. contortus; hit rate 1.4% among 370,000; activation, % at 6.8 µM; HEK293 hcDAF-12 lit1-tk-luc reporter, luminescence; 0% DMSO, 100% Δ7-dafachronic acid; AID 652067;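 active = activation above the mean of all tested compounds plus 3 SD, cut at about 5.5% in these data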;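 note: 100% = response to 3 µM Δ7-dafachronic acid high control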
hgDAF-12 ag: activates the H. glycines DAF-12 receptor ligand-binding domain | hit rate 1.8% among 370,000 | AID 687014 | HEK293 GAL4-hgDAF12 UAS-luciferase reporter, agonist luminescence; normalized to butyrate control | activation, % at 6.8 µM;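 active = activation above a cutoff set at the mean of all screened compounds plus 3 SD, cut at about 10% in these data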;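 note: 0% = DMSO wells and 100% = sodium butyrate wells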
Rev-erbA mod: Rev-erb alpha (human) modulation. P20393. Rev-erbα–FITC-DNA binding, fluorescence polarization, 90 min. activity, % at 10 µM. hit rate 0.79% among 370,000. AID 1259318;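 active = activity above about 14%, limit read from the data; passing the limit was not always enough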;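 note: 0% = DMSO wells with 35 nM protein and 100% = DMSO wells with 750 nM protein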
DAX1 inh-2: inhibits human nuclear receptor DAX1. HEK293 Gal4-DAX1 luciferase reporter, luminescence. inhibition, % at 6.75 µM. hit rate 0.99% among 340,000. AID 504766;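 active = inhibition above the mean over all tested compounds plus 3 SD, cut at about 4.2% in these data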;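 note: 0% = DAX1-transfected cells with DMSO and 100% = empty-vector control cells with DMSO; inhibition shows as a rise in luminescence from relieved DAX1 repression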
Target sequence (P51843 207-470 limits assumed): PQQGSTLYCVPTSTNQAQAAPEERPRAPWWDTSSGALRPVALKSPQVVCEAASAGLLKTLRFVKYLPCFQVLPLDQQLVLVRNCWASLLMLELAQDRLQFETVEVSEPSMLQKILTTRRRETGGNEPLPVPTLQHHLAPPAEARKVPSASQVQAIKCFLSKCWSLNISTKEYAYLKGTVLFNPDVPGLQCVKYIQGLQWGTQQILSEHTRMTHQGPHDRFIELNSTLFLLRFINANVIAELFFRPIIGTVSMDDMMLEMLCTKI
An asterisk follows results filed as active; x = not tested or not shown. Sampled rows, rich in hits. Any-hit rate of the full collection: about 4.8%.

SMILES	ssDAF12 agonist	DAX1 inh-1	hcDAF-12 act	hgDAF-12 ag	Rev-erbA mod	DAX1 inh-2
CCOC(=O)N1C(=O)C[C@](Sc2ccc(OC)cc2)(C(=O)N2CCN(c3ncccn3)CC2)[C@H]1c1ccc(OC)cc1	0	-2	-2	-1	1	x
C=CCN1[C@@H](CC(C)C)COc2cc(F)ccc2S1(=O)=O	-1	1	2	-2	4	x
CC(=O)OCCC(CC(C)C)NC(=O)[C@H](CC(C)C)NC(=O)OCc1ccccc1 (stereo partly specified)	-1	x	2	0	4	x
O=C(NCCc1ccccc1)OCc1cn(Cc2ccccc2C(F)(F)F)nn1	-2	0	0	2	0	x
Cc1ccccc1-c1nnc(SCC(=O)Nc2cccnc2Cl)o1	0	8.3*	5	7	-3	-2
CCc1ccc(Nc2nnc(SCC(=O)Nc3cccc(S(=O)(=O)NC4=NCCCCC4)c3)s2)cc1	-1	1	1	12*	-3	0
Cc1ccc(S(=O)(=O)Nc2nc3ccccc3nc2NCC2CCCO2)cc1C (stereo unspecified)	-2	0	-2	0	-9	4.5*
COc1ccc(/C=C2\CC3(OC(=O)C4CCCC4)CCCN2C3)cc1 (stereo unspecified)	-1	0	1	-1	1	x
COc1cc([N+](=O)[O-])ccc1NC(=O)COC(=O)c1n[nH]c2ccccc12	-1	0	6.3*	-1	2	-2
C=c1[nH]cc(C(C)c2c(C)n(C)c3ccccc23)/c1=C/C (stereo unspecified)	0	0	6.0*	5	4	x
c1ccn2c(c1)nc1c2nc2ccccn21	1.1*	2	1	13*	6	3
COc1ccc(NC(=O)c2cccs2)cc1	-1	1	1	9	5	0
C#CCNc1cccc2c1S(=O)(=O)N[C@H](C)CO2	-1	1	3	-1	0	x
CCCC(=O)Nc1nc2ccc(C(=O)OCC)cc2s1	-1	0	0	4	5	3
CC(=O)Nc1ccc(NC(=O)C2C3CCC(C3)C2C(=O)O)cc1 (stereo unspecified)	0	0	2	2	5	1
CCN(CC)C(=O)CSc1nnc(-c2ccccn2)n1C	-1	0	-1	2	-1	x
OC(c1ccccc1)(c1ccccc1)C1CCN(CCCOc2cccc(C(F)(F)F)c2)CC1	0	0	-1	1	0	x
O=c1c(Br)c(N2CCCC2)cnn1-c1ccccc1	0	3	5.6*	12*	5	0
Cc1cc(C)nc(NC(=O)Nc2ccc3c(c2)OCO3)c1	-1	1	4	11*	6	3
COc1ccc(NC(=O)c2ccccn2)cc1OC	0	1	2	12*	2	4.4*
O=C(OCc1cccc(F)c1)c1ccc2c(=O)n3c(nc2c1)CCC3	-1	0	-2	2	0	4.5*
O=C(NCCc1ccccc1)c1noc2c1CCCCC2	-1	4.3*	2	12*	6	3
Nc1nonc1C(=O)N/N=C/c1ccc(Br)o1	1	1	-2	1	2	-1
CCC(=O)Nc1ccc(-c2csc(NNC(C)=O)n2)cc1	0.9*	0	1	2	3	0
CCCN1C=CC(=C2C(=O)c3ccccc3C2=O)C=C1	-4	-4	-6	-14	2	-4
SMILES	ssDAF12 agonist	DAX1 inh-1	hcDAF-12 act	hgDAF-12 ag	Rev-erbA mod	DAX1 inh-2
COc1ccc(C(CC(=O)c2ccc(C)cc2)Sc2ccccc2N)cc1 (stereo unspecified)	0	3	5.7*	6	5	1
O=C(CSc1nnc(SCc2ccccc2)s1)N/N=C/c1ccc(C(=O)O)cc1	-2	1	-1	-2	2	2
Oc1ccc(/C=N/Nc2ncnc3c2ncn3Cc2ccccc2)cc1O	1.3*	0	-2	1	-25	0
CC1CCCCN1CCNC(=O)CC1Oc2ccccc2NC1=O (stereo unspecified)	3.2*	1	2	2	-7	4.6*
Cc1ccc(OCCNC(=O)c2ccc(COc3ccccc3)o2)cc1	0	2	-2	0	4	1
CC1(C)SC(=S)N(/N=C/c2cccnc2)C1N(O)C(=O)Nc1ccccc1 (stereo unspecified)	0	0	0	-1	-1	6.2*
O=C(OC12CCCN(C1)/C(=C/c1cccnc1)C2)c1cccc(F)c1 (stereo unspecified)	-2	-2	-3	-3	1	x
COc1ccc(CNC(=O)O[C@H]2CC[C@@]34CCCN3C(=O)CCC[C@H]4[C@H]2C)cc1OC	-2	x	0	-1	4	x
CC1CCCC(C)N1CCCNC(=O)c1ccc2nc(N3CCOCC3)sc2c1 (stereo unspecified)	-1	0	-2	0	3	1
CCOC(=O)c1cccnc1SCc1cc(=O)n2ccccc2n1	2.1*	2	4	3	0	0
NC(N)=NC(=O)c1nc(Cl)c(N2CCCCCC2)nc1N	-1	3	0	13*	0	0
Cn1c(COc2ccccc2Br)nc2ccccc21	1	2	4	10	0	6.0*
Cc1ccc(C)c(OCC(=O)Nc2nonc2NC(=O)COc2cc(C)ccc2C)c1	0	0	1	-3	0	5.3*
Cc1nc(Nc2ccc3c(c2)OCO3)c2oc3ccccc3c2n1	-2	0	0	3	-2	0
CC1CCC/C(=N/Nc2nc3ccccc3s2)C1 (stereo unspecified)	0	3	6.4*	0	1	5.3*
COc1ccccc1NC(=O)c1ccc2[nH]c(C)c(C)c2c1	0	1	3	10*	4	3
CN(CC(=O)Nc1ccccc1)CC(=O)Nc1ccc(F)cc1	-1	-1	0	2	5	1
COc1ccc(NS(=O)(=O)c2cccc(C(=O)NCC(c3ccc(OC)cc3)N3CCCC3)c2)cc1 (stereo unspecified)	-1	4.2*	0	4	5	1
COc1ccc(-c2nc3c4ccccc4ccn3c2Cc2ccccc2C(F)(F)F)cc1OC	0	-3	3	4	-6	x
COC(=O)C1=C(C)N(Cc2ccccc2C(F)(F)F)C(=NCc2ccccc2C(F)(F)F)NC1c1cccc(C(F)(F)F)c1 (stereo unspecified)	-1	0	2	1	1	x
CC(=O)Nc1ncc(N=Nc2cccc(C(F)(F)F)c2)s1	0	0	-1	1	-4	-1
Cc1cccn2cc(CSc3ccccc3N)nc12	0	4.0*	3	12*	-4	1
Cc1cc(Nc2ccc([N+](=O)[O-])cc2)nc2ccccc12	-2	-1	-3	1	-9	-1
